Assay results: PubChem BioAssay (NCI)
This is part of a sample that, as a whole, favours compounds with a hit. Of some 83,000 tested, about 20% had one in any assay.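 Interpretation: 100, growth as untreated; towards 0, rising growth inhibition; 0, no net growth; 0 to -100, cell death. Compounds scoring below 10 were considered active.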 Values without a mark were called inactive. Active and inactive are the calls of the source.

Tests used:
Experiment in all cases: NCI-60 one-dose screen, 48 h (100 = growth as untreated, 0 = no growth, -100 = all killed)
Conditions in all cases: 10 µM unless noted
DU-145 prostate = test system: DU-145 prostate
K-562 leukemia = test system: K-562 leukemia
MALME-3M melanoma = test system: MALME-3M melanoma
MDA-MB-231 breast = test system: MDA-MB-231 breast
RXF 393 renal = test system: RXF 393 renal
SF-268 CNS = test system: SF-268 CNS
SF-295 CNS = test system: SF-295 CNS
SF-539 CNS = test system: SF-539 CNS
UACC-257 melanoma = test system: UACC-257 melanoma
M14 melanoma = test system: M14 melanoma

SMILES | growth (DU-145 prostate) | growth (K-562 leukemia) | growth (MALME-3M melanoma) | growth (MDA-MB-231 breast) | growth (RXF 393 renal) | growth (SF-268 CNS) | growth (SF-295 CNS) | growth (SF-539 CNS) | growth (UACC-257 melanoma) | growth (M14 melanoma)
N#C/C(=C\c1ccc(-c2ccc(Cl)c(Cl)c2)o1)C(=O)Nc1ncc(Cc2ccc(Cl)cc2)s1 | 29.7% | 52.5% | 17.2% | 50% | 66% | 34.7% | 20.4% | 46.7% | 78.2% | 21.6%
O=C1Nc2ccccc2/C1=N\c1nnc(-c2ccccc2)o1 | 107% | 103% | 89.7% | 82.9% | 92% | 98.1% | 92.8% | 97.8% | 100% | 95.9%
COc1ccc(/C=N/NC(=O)c2c(N)nn(C)c2Nc2ccccc2)cc1Oc1ccccc1 | 101% | 88% | 91.1% | 94.9% | 87.1% | 94% | 90.4% | 95.7% | 96.9% | 101%
COc1cc(OC)cc(-c2cc(-c3c[nH]c4ccccc34)nc(-c3c[nH]c4ccccc34)c2C#N)c1 | 101% | 93.2% | 108% | 101% | 108% | 100% | 101% | 94.2% | 112% | 95%
N#Cc1nc(-c2ccccc2)oc1N1CCC(C2(C(F)(F)F)N=N2)CC1 | 103% | 90% | 102% | 93.8% | 99.4% | 101% | 101% | 99.2% | 102% | 102%
Cc1ccsc1[C@H]1c2[nH]c3ccccc3c2C[C@H]2C(=O)N(CCCCCCC(=O)NO)CC(=O)N12 | 90.6% | 58.2% | 25.6% | 96.8% | 85.9% | 105% | 95.1% | 77.9% | 76% | 86.4%
COC(=O)CNC(=O)c1cccc(-c2cc(=O)c3c(OC)c(OC)c(OC)cc3o2)c1 | 108% | 125% | 95.2% | 101% | 99.4% | 101% | 101% | 103% | 103% | 103%
CCCCSC1=C(Cl)CN(c2ccc(Cl)cc2)C1=O | 106% | 82.6% | 103% | 104% | 109% | 105% | 93% | 85.2% | 107% | 96.5%
COC(=O)N1CCN(CCNCc2ccc(NC(=O)c3ccc(C)c(C#Cc4cnc5cccnn45)c3)cc2C(F)(F)F)CC1 | 44.9% | 5.18% (active) | -49.1% (active) | -9.19% (active) | -47.2% (active) | 28.2% | -25.1% (active) | -15.9% (active) | -10.6% (active) | 8.75% (active)
COc1ccccc1Cn1cc(C#N)c(N)c1C(=O)c1ccc(Br)cc1 | 104% | 83.2% | 96% | 88.7% | 92.1% | 96.2% | 93% | 99.8% | 100% | 98.5%
CNC(=O)c1cc(N2CCc3cc(NC(=O)Nc4ccc(N5CCN(C)CC5)c(C(F)(F)F)c4)ccc32)ccn1 | 84.6% | 0.938% (active) | 67.8% | 74.3% | -16% (active) | 80.4% | -49.8% (active) | 16.8% | 104% | 61.6%
Brc1ccc(-c2cc(-c3ccc4c(c3)OCCO4)n[nH]2)s1 | 39.8% | 12.4% | 45.8% | 41.9% | 32% | 62.4% | 18.4% | 23.5% | 75.1% | 21.3%
C/C(=C(\c1ccc(O)cc1)c1ccc(OCCN2CCCCCC2)cc1)c1ccc(Cl)cc1 | -86.4% (active) | 5.91% (active) | -80.3% (active) | -85% (active) | -87.4% (active) | -62.5% (active) | -93.7% (active) | -91.8% (active) | -81.8% (active) | -86.5% (active)
Cc1ccc2c(n1)C(=O)C(Cl)=C(Nc1cc(C(F)(F)F)cc(C(F)(F)F)c1)C2=O | 95.3% | 4.18% (active) | 47.9% | 87.1% | 74.5% | 87.1% | 95.7% | 93.9% | 75.2% | 89.9%
Nn1c(=O)n(-c2cccc(C(F)(F)F)c2)c(=O)c2cc(-c3ccc(F)cc3F)ccc21 | 24.4% | 6.85% (active) | -17.2% (active) | -10.2% (active) | 3.65% (active) | 17.8% | -4.06% (active) | 19.4% | -8.9% (active) | 17.1%
COc1ccc2sc(NC(=O)CCCCCCNC(=O)C(O)(O)C(F)(F)F)nc2c1 | 4.67% (active) | 11.2% | 20.7% | 20% | -47.6% (active) | -0.601% (active) | -37.1% (active) | 6.85% (active) | 12.5% | 13.4%
O=C(/C=C/c1ccccc1Cl)Nc1ncc(Cc2cc(Cl)ccc2Cl)s1 | 30.7% | 12.9% | 39.7% | 49.4% | 17.2% | 43.9% | 14.7% | 1.2% (active) | 61.5% | 18.2%
C[C@]12CC[C@H]3[C@@H](CC=C4C[C@@H](O)CC[C@@]43C)[C@@H]1CC[C@@H]2[C@](C)(O)CCc1cccnc1 | 53.5% | 26.4% | 47% | 77.2% | 66.4% | 70.7% | 45% | 66.2% | 53.8% | 85.6%
COc1ccc(C(=O)c2c(N)c(C#N)cn2-c2ccc(Cl)cc2Cl)cc1 | 110% | 93.6% | 96.9% | 90.8% | 97% | 100% | 98.8% | 102% | 98.2% | 91.2%
